Laboratory results taken from the antibiotic and cytotoxicity screens of Wong et al. (2023).
The campaign covered roughly 39,000 compounds. About 3,300 (8.5%) were called active. The entries come from a sample that favours actives as a whole.

Each molecule was assayed on HepG2 (assay: cytotoxicity call (relative viability < 0.9)). Settings: 10 µM.

Q: COc1ccccc1CNC(=O)C[C@@H]1C[C@H]2c3cc(NC(=O)C4CCOCC4)ccc3O[C@H]2[C@H](CO)O1 was tested. Which cytotoxicity call did it give?
A: inactive

Q: How did the cytotoxicity call turn out when CC(C)NC(=O)Nc1ccc2c(c1)C(=O)N([C@H](C)CO)C[C@@H](C)[C@H](CN(C)S(=O)(=O)c1cn(C)cn1)OCCCC[C@H](C)O2 was run?
A: inactive

Q: With Cc1noc(C)c1S(=O)(=O)N(C)C[C@@H]1Oc2ccc(NS(C)(=O)=O)cc2C(=O)N([C@@H](C)CO)C[C@@H]1C as the molecule, how does the cytotoxicity call read?
A: inactive

Q: For CO[C@H]1CN(C)C(=O)c2cc(NS(C)(=O)=O)ccc2OC[C@H](C)N(S(C)(=O)=O)C[C@H]1C, which cytotoxicity call is on record?
A: inactive

Q: How did the cytotoxicity call turn out when Cc1noc(C)c1NC(=O)N(C)C[C@H]1Oc2c(NC(=O)C3CCOCC3)cccc2C(=O)N([C@@H](C)CO)C[C@@H]1C was run?
A: inactive

Q: For CC(C)CC#Cc1ccc2c(c1)O[C@@H](CN(C)C(=O)c1ccncc1)[C@H](C)CN([C@H](C)CO)S2(=O)=O, which cytotoxicity call is on record?
A: inactive

Q: How did the cytotoxicity call turn out when C[C@H]1O[C@@H](OC[C@H]2O[C@@H](Oc3c(-c4ccc(O)c(O)c4)oc4cc(O)cc(O)c4c3=O)[C@@H](O)[C@@H](O)[C@@H]2O)[C@@H](O)[C@@H](O)[C@@H]1O was run?
A: inactive

Q: C[C@@H]1CCCCO[C@H](CN(C)C(=O)C2CCCCC2)[C@@H](C)CN([C@@H](C)CO)C(=O)c2cc(NS(=O)(=O)c3ccc(F)cc3)ccc2O1 was tested. Which cytotoxicity call did it give?
A: inactive

Q: With COCCOC(=O)N1C(=O)[C@@]2(c3cc(C#CC4(O)CCCCCC4)ccc31)[C@H](c1ccc(OCCO)cc1)N1[C@H](c3ccccc3)[C@H](c3ccccc3)OC(=O)[C@H]1[C@@H]2C(=O)N1CCCCCCC1 as the molecule, how does the cytotoxicity call read?
A: active

Q: With C[C@H]1CCCCO[C@@H](CN(C)CC2CCCCC2)[C@@H](C)CN([C@@H](C)CO)C(=O)c2cc(NC(=O)CCCN(C)C)ccc2O1 as the molecule, how does the cytotoxicity call read?
A: active

Q: With COCCNC(=O)C[C@@H]1C[C@@H]2c3cc(NS(C)(=O)=O)ccc3O[C@@H]2[C@@H](CO)O1 as the molecule, how does the cytotoxicity call read?
A: inactive

Q: Which cytotoxicity call does the source give for C[C@@H]1CN([C@@H](C)CO)C(=O)c2cc(NS(=O)(=O)c3cccs3)ccc2O[C@H]1CN(C)S(C)(=O)=O here?
A: inactive

Q: C[C@H](CO)N1C[C@H](C)[C@H](CN(C)S(=O)(=O)c2ccccc2)Oc2ncc(C#Cc3cccc(F)c3)cc2C1=O was tested. Which cytotoxicity call did it give?
A: inactive

Q: How did the cytotoxicity call turn out when C[C@@H]1CN([C@H](C)CO)C(=O)Cc2cc(NC(=O)C3CC3)ccc2O[C@H]1CN(C)C(=O)Nc1ccc2c(c1)OCO2 was run?
A: inactive

Q: C[C@@H]1CN([C@H](C)CO)C(=O)c2cccc(NC(=O)c3ccncc3)c2O[C@@H]1CN(C)Cc1ccc(-c2ccccc2)cc1 was tested. Which cytotoxicity call did it give?
A: inactive

Q: How did the cytotoxicity call turn out when CO[C@H]1CN(C)C(=O)c2ccc(NC(=O)C3CC3)cc2OC[C@H](C)N(C(=O)Cc2ccccn2)C[C@@H]1C was run?
A: inactive

Q: Which cytotoxicity call does the source give for CCS(=O)(=O)N1C[C@]2(CN(Cc3cccc(c3)Cl)[C@@H](CO)c3c2c2ccc(cc2n3C)OC)C1 here?
A: inactive

Q: With C[C@@H]1CCCCO[C@@H](CN(C)C(=O)Nc2ccc(F)cc2)[C@@H](C)CN([C@H](C)CO)C(=O)c2cc(NC(=O)c3ccncc3)ccc2O1 as the molecule, how does the cytotoxicity call read?
A: inactive

Q: Which cytotoxicity call does the source give for COc1cccc(-c2ccc3c(c2)O[C@H](CN(C)Cc2cncnc2)[C@@H](C)CN([C@H](C)CO)S3(=O)=O)c1 here?
A: inactive

Q: How did the cytotoxicity call turn out when O=C(Nc1cccc2ccccc12)c1ccc(C(F)(F)F)cc1 was run?
A: inactive

Q: Which cytotoxicity call does the source give for C[C@H](CO)N1C[C@H](C)[C@H](CN(C)Cc2ccc3c(c2)OCO3)OCCCC[C@H](C)Oc2ccc(NC(=O)c3ccccc3)cc2C1=O here?
A: inactive

Q: How did the cytotoxicity call turn out when OCc1cncnc1 was run?
A: inactive

Q: How did the cytotoxicity call turn out when CO[C@@H](CN(C)C(=O)Nc1ccc(C(F)(F)F)cc1)[C@H](C)CN(Cc1ccccc1Cl)[C@H](C)CO was run?
A: inactive

Q: How did the cytotoxicity call turn out when C[C@@H]1CN([C@H](C)CO)C(=O)c2cc(NC(=O)c3ccccc3)ccc2O[C@@H](C)CCCCO[C@@H]1CN(C)CC1CCCCC1 was run?
A: inactive

Q: With C[C@@H]1CN([C@H](C)CO)C(=O)c2cc(NC(=O)CCCN(C)C)ccc2O[C@@H](C)CCCCO[C@@H]1CN(C)Cc1ccc(C(F)(F)F)cc1 as the molecule, how does the cytotoxicity call read?
A: inactive

Q: Which cytotoxicity call does the source give for Cc1ccc(S(=O)(=O)N(C)C[C@@H]2Oc3ccc(NS(=O)(=O)c4ccccc4)cc3CC(=O)N([C@H](C)CO)C[C@H]2C)cc1 here?
A: inactive

Q: With C[C@@H]1CN([C@@H](C)CO)C(=O)c2cc(NC(=O)Nc3ccc4c(c3)OCO4)ccc2O[C@@H]1CN(C)C(=O)Nc1ccc(C(F)(F)F)cc1 as the molecule, how does the cytotoxicity call read?
A: inactive

Q: With C[C@H](CO)N1C[C@H](C)[C@H](CN(C)S(=O)(=O)c2ccc(F)cc2)OCCCC[C@H](C)Oc2ccc(NC(=O)CCC(F)(F)F)cc2C1=O as the molecule, how does the cytotoxicity call read?
A: inactive

Q: For COc1ccc(CN(C)C[C@H]2Oc3c(NC(=O)Nc4ccc(C(F)(F)F)cc4)cccc3C(=O)N([C@H](C)CO)C[C@H]2C)cc1, which cytotoxicity call is on record?
A: inactive

Q: Which cytotoxicity call does the source give for CCCc1cc(=O)nc(SCC(N)=O)[nH]1 here?
A: inactive

Q: For COc1cccc(S(=O)(=O)N(C)C[C@@H]2Oc3cc(C#CCC(C)C)ccc3S(=O)(=O)N([C@@H](C)CO)C[C@@H]2C)c1, which cytotoxicity call is on record?
A: inactive

Q: For C[C@H](CO)N1C[C@H](C)[C@H](CN(C)Cc2ccc(Cl)c(Cl)c2)Oc2ccc(NS(=O)(=O)c3ccc(Cl)cc3)cc2C1=O, which cytotoxicity call is on record?
A: active

Q: With C[C@H]1CN([C@@H](C)CO)C(=O)Cc2cc(NC(=O)Nc3ccc(C(F)(F)F)cc3)ccc2O[C@H]1CN(C)Cc1ccccc1 as the molecule, how does the cytotoxicity call read?
A: active

Q: C[C@@H]1CCCCO[C@H](CN(C)S(=O)(=O)c2ccc(F)cc2)[C@@H](C)CN([C@H](C)CO)C(=O)c2cc(NC(=O)Cc3ccccc3)ccc2O1 was tested. Which cytotoxicity call did it give?
A: active

Q: How did the cytotoxicity call turn out when Cc1noc(C)c1NC(=O)N(C)C[C@H]1Oc2ccc(NS(=O)(=O)c3ccccc3)cc2C(=O)N([C@H](C)CO)C[C@@H]1C was run?
A: inactive

Q: For O=C(C[C@@H]1CC[C@@H](NC(=O)CN2CCOCC2)[C@H](CO)O1)NCc1cccc(F)c1, which cytotoxicity call is on record?
A: inactive

Q: For COCC(=O)N1CC[C@]2(CC1)CN(Cc1ccc3c(c1)OCO3)[C@@H](CO)c1c2c2ccc(cc2n1C)OC, which cytotoxicity call is on record?
A: inactive

Q: COC(=O)[C@@H](Cc1ccccc1)N[C@H](/C=C/C1CC1)[C@@H](O)CCn1cc(-c2ccc(C(=O)NO)cc2)nn1 was tested. Which cytotoxicity call did it give?
A: active

Q: How did the cytotoxicity call turn out when C[C@H](CO)N1C[C@H](C)[C@@H](CN(C)C(=O)Nc2ccc3c(c2)OCO3)Oc2ccc(NC(=O)Nc3cccc4ccccc34)cc2C1=O was run?
A: inactive

Q: For C[C@H]1CN([C@@H](C)CO)C(=O)c2cc(NC(=O)Nc3ccc4c(c3)OCO4)ccc2O[C@H]1CN(C)Cc1ccc(C(F)(F)F)cc1, which cytotoxicity call is on record?
A: inactive

Q: How did the cytotoxicity call turn out when O=C1CN(N=Cc2ccc(-c3ccc([N+](=O)[O-])cc3)o2)C(=O)[N-]1.[Na+] was run?
A: inactive

Q: For C#CCN([C@H](/C=C/C1CC1)[C@@H](O)Cc1ccccc1)[C@@H](Cc1ccc(-n2cc(COc3ccccc3/C=C(C)/C=C/C(=O)NO)nn2)cc1)C(=O)OC, which cytotoxicity call is on record?
A: inactive

Q: For C[C@H](CO)N1C[C@H](C)[C@H](CN(C)C(=O)NC2CCCCC2)Oc2ccc(NC(=O)Nc3ccc(C(F)(F)F)cc3)cc2CC1=O, which cytotoxicity call is on record?
A: inactive

Q: For CCS(=O)(=O)N1C[C@]2(C1)CN([C@H](CO)c1c2c2ccc(cc2n1C)OC)C(=O)Nc1cccc(c1)F, which cytotoxicity call is on record?
A: inactive

Q: With C[C@@H]1CCCCO[C@H](CN(C)C(=O)NC2CCCCC2)[C@@H](C)CN([C@H](C)CO)C(=O)c2cc(NC(=O)c3ccccc3)ccc2O1 as the molecule, how does the cytotoxicity call read?
A: inactive

Q: With CN1Cc2c(Cl)cc(Cl)cc2[C@H](c2cccc(S(=O)(=O)NCCOCCOCCNC(=O)NCCCCNC(=O)NCCOCCOCCNS(=O)(=O)c3cccc([C@@H]4CN(C)Cc5c(Cl)cc(Cl)cc54)c3)c2)C1 as the molecule, how does the cytotoxicity call read?
A: inactive

Q: For C[C@@H]1CN([C@H](C)CO)C(=O)c2cc(NC(=O)Nc3ccc(C(F)(F)F)cc3)ccc2O[C@@H]1CN(C)Cc1ccc(C(=O)Nc2ccccc2N)cc1, which cytotoxicity call is on record?
A: active

Q: With CCS(=O)(=O)N1CC[C@]2(CC1)CN([C@@H](CO)c1c2c2ccc(cc2n1C)OC)C(=O)c1cccc(c1)F as the molecule, how does the cytotoxicity call read?
A: inactive

Q: Which cytotoxicity call does the source give for C[C@@H]1CN([C@@H](C)CO)C(=O)c2cc(NC(=O)Nc3ccc(C(F)(F)F)cc3)ccc2O[C@@H]1CN(C)Cc1ccc(C(=O)Nc2ccccc2N)cc1 here?
A: active

Q: Which cytotoxicity call does the source give for O=C(CNCCO)Nc1ccc(F)c(Cl)c1 here?
A: inactive

Q: Which cytotoxicity call does the source give for COc1ccc(S(=O)(=O)N(C)C[C@H]2OCCCC[C@H](C)Oc3ccc(NC(=O)Nc4c(C)noc4C)cc3C(=O)N([C@@H](C)CO)C[C@H]2C)cc1 here?
A: active

Q: C[C@@H]1CN([C@@H](C)CO)C(=O)c2cc(NC(=O)NC3CCCCC3)ccc2O[C@@H](C)CCCCO[C@@H]1CN(C)S(=O)(=O)c1ccc(Cl)cc1 was tested. Which cytotoxicity call did it give?
A: inactive

Q: With C[C@H]1CN([C@@H](C)CO)C(=O)Cc2cc(NC(=O)c3ccncc3)ccc2O[C@@H]1CN(C)Cc1ccc(Oc2ccccc2)cc1 as the molecule, how does the cytotoxicity call read?
A: inactive

Q: How did the cytotoxicity call turn out when C[C@@H]1CN([C@H](C)CO)C(=O)c2cccc(NS(=O)(=O)c3cccs3)c2O[C@@H]1CN(C)CC1CC1 was run?
A: inactive

Q: For CCC(=O)C12CC3CC(CC(C3)C1)C2, which cytotoxicity call is on record?
A: inactive

Q: COCCOC(=O)N1C(=O)[C@@]2(c3cc(C#CC4=CCCCC4)ccc31)[C@H](C(=O)N1CCCCCCC1)[C@H]1C(=O)O[C@H](c3ccccc3)[C@H](c3ccccc3)N1[C@@H]2c1ccc(OCCO)cc1 was tested. Which cytotoxicity call did it give?
A: inactive

Q: For C[C@H](CO)N1C[C@H](C)[C@H](CN(C)Cc2ccc(C(F)(F)F)cc2)Oc2ccc(NC(=O)CCCCCC(=O)Nc3ccccc3N)cc2CC1=O, which cytotoxicity call is on record?
A: active

Q: How did the cytotoxicity call turn out when COc1ccc(S(=O)(=O)Nc2ccc3c(c2)C(=O)N([C@@H](C)CO)C[C@@H](C)[C@@H](CN(C)C(=O)Nc2c(C)noc2C)OCCCC[C@H](C)O3)cc1 was run?
A: inactive

Q: With COc1ccc(NC(=O)Nc2ccc3c(c2)C(=O)N([C@H](C)CO)C[C@H](C)[C@H](CN(C)C(=O)NC2CCCCC2)OCCCC[C@H](C)O3)cc1 as the molecule, how does the cytotoxicity call read?
A: inactive

Q: For C[C@@H]1CCCCO[C@@H](CN(C)S(=O)(=O)c2cccs2)[C@@H](C)CN([C@H](C)CO)C(=O)c2cc(NC(=O)Nc3ccc(C(F)(F)F)cc3)ccc2O1, which cytotoxicity call is on record?
A: inactive

Q: How did the cytotoxicity call turn out when C[C@@H]1CCCCO[C@H](CN(C)C(=O)c2ccccc2)[C@@H](C)CN([C@H](C)CO)C(=O)c2cc(NC(=O)c3ccccc3)ccc2O1 was run?
A: inactive

Q: For C[C@H](CO)N1C[C@H](C)[C@H](CN(C)C(=O)CN2CCOCC2)Oc2cc(C#Cc3cccc(F)c3)ccc2S1(=O)=O, which cytotoxicity call is on record?
A: inactive

Q: CC(C)NC(=O)Nc1ccc2c(c1)C(=O)N([C@H](C)CO)C[C@@H](C)[C@H](CN(C)Cc1ccc(Oc3ccccc3)cc1)O2 was tested. Which cytotoxicity call did it give?
A: inactive

Q: With COc1ccc2c3c([nH]c2c1)[C@H](CO)N(C[C@]13CCN(CC1)C(=O)c1cccnc1)C(=O)c1cccnc1 as the molecule, how does the cytotoxicity call read?
A: inactive

Q: For CC(C)C[C@H]1NC(=O)[C@@H](CCCN)NC(=O)[C@H](C(C)C)NC(=O)[C@H]2CCCN2C(=O)[C@@H](Cc2ccccc2)NC(=O)[C@@H](CC(C)C)NC(=O)[C@@H](CCCN)NC(=O)[C@H](C(C)C)NC(=O)[C@H]2CCCN2C(=O)[C@@H](Cc2ccccc2)NC1=O, which cytotoxicity call is on record?
A: active
